The record followed here is PubChem BioAssay (NCI).

About 79,000 compounds went through this panel and 15% of them were active in at least one assay; those are over-represented in the sample as a whole. Unmarked numbers belong to inactive results. Calls of active or inactive are those of the source. Cut-off read from the data, not from the text of the source: active = growth inhibition above about 70%; inactive = the rest.

Assay [1] can be described thus: NCI Yeast Anticancer Drug Screen. Data for the rad50 strain (AID 155).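 Note: 0% = growth of vehicle-only cultures of the same strain.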 The conditions noted are these: S. cerevisiae rad50 strain growth inhibition; at 50.0 µM; active compounds read high. The method, boiled down: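 Compounds were tested on a yeast strain with an engineered DNA damage repair alteration; the reported value is growth inhibition normalised to vehicle treatment.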

Assay [2] is described as follows: NCI Yeast Anticancer Drug Screen. Data for the mec2-1 strain (AID 157). The following applies: S. cerevisiae mec2-1 strain, at 50.0 µM, active compounds read high. The method, boiled down: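 Using mec2-1 yeast: add compound, measure growth, express inhibition versus vehicle-treated cultures.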
Assay [3] is described as follows: NCI Yeast Anticancer Drug Screen. Data for the sgs1 mgt1 strain (AID 161).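 Note: 0% = growth of cultures given vehicle only.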 The following applies: S. cerevisiae sgs1 mgt1 strain, at 50.0 µM, active compounds read high. The gist of the method:
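This yeast growth screen uses a strain with defined DNA-repair lesions; compound-treated growth is compared with vehicle-treated growth.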

Assay [4] can be described thus: NCI Yeast Anticancer Drug Screen. Data for the cln2 rad14 strain (AID 165).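 Note: 0% = growth equal to vehicle treated cultures.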 The following applies: S. cerevisiae cln2 rad14 strain, at 50.0 µM, active compounds read high. The gist of the method:
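Yeast strain cln2 rad14, bearing defects in cell cycle control and DNA repair, serves as the test system; values reflect growth inhibition compared with vehicle.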

A short description of assay [5]: NCI Yeast Anticancer Drug Screen. Data for the bub3 strain (AID 167). The following applies: S. cerevisiae bub3 mutant strain, at 50.0 µM, active compounds read high. The gist of the method: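 Growth of a checkpoint-deficient yeast mutant is measured after compound exposure. Values represent inhibition relative to vehicle.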
Assay [6] in a line: NCI Yeast Anticancer Drug Screen. Data for the mlh1 rad18 strain (AID 175). The following applies: S. cerevisiae mlh1 rad18 strain growth inhibition; at 50.0 µM; active compounds read high. The gist of the method: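 Steps: expose repair-defective yeast to compound; measure growth; express inhibition against vehicle-treated controls.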

Turning to `C=CCCCCCCCCCCCCCCC`, the growth inhibition in assay [1] is -36%; in assay [2], -26.9%; in assay [3], -26.2%; in assay [4], 5.3%; in assay [5], -31.9%; in assay [6], -35%.

In the case of `CCCCN(C)CCNc1cc(C)nc(Nc2nc3ccc(Cl)cc3[nH]2)n1`, the growth inhibition in assay [1] is 90% (active); in assay [2] it was 96.2% (active); in assay [3], 74.9% (active); in assay [4], 96.6% (active); in assay [5] it was 97.9% (active); in assay [6], 96.2% (active).

For the molecule `COC(=O)CCOc1ccc(C)cc1`, the growth inhibition in assay [1] is 28.2%; in assay [2] it was 12.9%; in assay [3] it was 6.6%; in assay [4] it was 10.3%; in assay [5], -5.85%; in assay [6] it was -21.9%.

`CCNC(=O)C1C2C=CC(C2)C1C(=O)NCC` (configuration not stated): the growth inhibition is 2.9% in assay [1]; -9.6% in assay [2]; -9.15% in assay [3]; -46% in assay [4]; -5.3% in assay [5]; 0.05% in assay [6].

As to `Nc1nnc(-c2ccccc2)o1`, the growth inhibition in assay [1] is 9.85%; in assay [2], -4.8%; in assay [3] it was 4.05%; in assay [4] it was -19.9%; in assay [5], 4.8%; in assay [6] it was 3.35%.

For `CCc1cc2c(c3c1CCCC3)CC1(Cc3ccc(C(=O)OC)cc3C1)C2` (configuration not stated), the growth inhibition in assay [1] was 3.65%; in assay [2] it was -11.7%; in assay [3], -16.4%; in assay [4], 10.3%; in assay [5] it was 3.15%; in assay [6], -12.4%.

On to `C=CCOC/C=C\CCOCC/C=C/COCC=C` (tested in a mixture with another compound), for which the growth inhibition in assay [1] is 5%; in assay [2], 1.3%; in assay [3] it was 6.25%; in assay [4], -13.6%; in assay [5], 2.45%; in assay [6], 2.35%.

For the molecule `O=C(CCCl)Nc1c(Cl)cccc1Cl`, the growth inhibition in assay [1] is 10.2%; in assay [2], 11.7%; in assay [3] it was 8.9%; in assay [4], 18.6%; in assay [5], 21.1%; in assay [6], -3.65%.

Turning to `COc1ccccc1NC(=O)Nc1ccccc1`, the growth inhibition in assay [1] was 1.9%; in assay [2], -4.3%; in assay [3], 3.7%; in assay [4], -23.5%; in assay [5] it was -4.65%; in assay [6], 0.3%.

Take `CC(=O)OC/C=C(\C)CCC=C(C)C`: the growth inhibition in assay [1] was -21.6%; in assay [2], -23.4%; in assay [3], -12.2%; in assay [4], -6.65%; in assay [5], -0.55%; in assay [6] it was -5.15%.

For `Nc1nnc(-c2ccccc2)s1`, the growth inhibition in assay [1] is -11.8%; in assay [2], 5.95%; in assay [3], 2.2%; in assay [4] it was 13.8%; in assay [5] it was 5.85%; in assay [6] it was 5.05%.

Regarding `CC(C)(C)c1ccc(O)c(CN(Cc2cc(C(C)(C)C)ccc2O)c2ccccc2)c1`, the growth inhibition in assay [1] is 44.4%; in assay [2], 26.9%; in assay [3], 21.6%; in assay [4], -2.2%; in assay [5], 62%; in assay [6] it was 54.8%.

Regarding `Cc1ccccc1C(OCCN(C)C)c1ccccc1` (configuration not stated), the growth inhibition in assay [1] is -46.2%; in assay [2], -44.8%; in assay [3] it was -44%; in assay [4], -6.65%; in assay [5], -39%; in assay [6], -28.1%.

For the molecule `Nc1nnnn1C1CCCCC1`, the growth inhibition was 9.3% in assay [1]; 3.8% in assay [2]; -4.65% in assay [3]; -8.65% in assay [4]; -11.3% in assay [5]; 20.9% in assay [6].

For the molecule `O/N=C1\CC2(N3CCOCC3)CCC1(c1ccccc1)CC2`, the growth inhibition in assay [1] is 11.5%; in assay [2] it was -12.3%; in assay [3] it was 54.1%; in assay [4], 20.9%; in assay [5] it was 38%; in assay [6] it was 11.9%.

As to `CCOC(=O)C1=C(C)NC(=O)NC1c1cccc(OC)c1O` (configuration not stated), the growth inhibition in assay [1] is 11%; in assay [2], 0.15%; in assay [3], 16.7%; in assay [4] it was 9.7%; in assay [5], 30.8%; in assay [6], 18.1%.

Consider `CC1CCC2(C)OC1OC2CN` (configuration not stated), for which the growth inhibition in assay [1] is 1.15%; in assay [2], 2.85%; in assay [3], -2.2%; in assay [4] it was -0.55%; in assay [5], 0.3%; in assay [6], -4.65%.

As to `Cc1ccc(S(=O)(=O)Oc2ccccc2OS(=O)(=O)c2ccc(C)cc2)cc1`, the growth inhibition in assay [1] was 3.4%; in assay [2] it was 2.35%; in assay [3], -13.9%; in assay [4] it was -4.1%; in assay [5] it was -5%; in assay [6] it was 0.75%.

As for `CC1CN=C(N(Cc2ccc(F)cc2)C(=O)Nc2ccc(Cl)cc2)S1` (configuration not stated), the growth inhibition is -35.5% in assay [1]; -8.95% in assay [2]; -41.5% in assay [3]; 1.6% in assay [4]; 7.7% in assay [5]; -34.3% in assay [6].

For `COc1ccccc1CC(=O)C(O)(C(F)(F)F)C(F)(F)F`, the growth inhibition was -37.5% in assay [1]; -36.3% in assay [2]; -18.9% in assay [3]; -28.6% in assay [4]; -5.9% in assay [5]; -26.9% in assay [6].

`CCCCSc1n[nH]c(=O)nc1N`: the growth inhibition is -5.5% in assay [1]; -7.95% in assay [2]; -3.1% in assay [3]; -11.3% in assay [4]; -11.6% in assay [5]; 3.9% in assay [6].

Turning to `C=CCc1ccc(OC(=O)Nc2ccc(S(=O)(=O)N(C)C)cc2)c(OC)c1`, the growth inhibition in assay [1] is 26.6%; in assay [2], 2%; in assay [3], 22.8%; in assay [4], 14.6%; in assay [5], 6.75%; in assay [6] it was 19.2%.

For `CCn1c(=O)c(Cl)c2n(C)c3ccccc3n2c1=O`, the growth inhibition was -6.2% in assay [1]; -7.7% in assay [2]; -2.85% in assay [3]; -4.4% in assay [4]; 10.6% in assay [5]; -1.05% in assay [6].

In the case of `COC1CCC(C(C)=O)C(C#N)(C#N)C1(C#N)C#N` (configuration not stated), the growth inhibition in assay [1] was -6.3%; in assay [2], -1.25%; in assay [3], -12.1%; in assay [4], -4.95%; in assay [5], -12.5%; in assay [6] it was -13.8%.

As to `O=C(/C=C/c1ccc(OCCSCCCCCCCCCCSCCOc2ccc(/C=C/C(=O)c3ccc(Cl)cc3)cc2)cc1)c1ccc(Cl)cc1`, the growth inhibition in assay [1] is -26.9%; in assay [2] it was -25.1%; in assay [3], -21.9%; in assay [4], 13.7%; in assay [5], -8.95%; in assay [6], -29.9%.

`O=C(C[n+]1ccccc1-c1ccccn1)c1ccc(-c2ccccc2)cc1`: the growth inhibition in assay [1] is 7.9%; in assay [2] it was 10.7%; in assay [3], 22.4%; in assay [4] it was -14.7%; in assay [5] it was 1%; in assay [6], 34.6%.

On to `Cc1ccc(N=Nc2ccc(C)cc2NC(=O)Nc2cc([N+](=O)[O-])ccc2F)cc1`, for which the growth inhibition in assay [1] is 13.4%; in assay [2] it was -16.1%; in assay [3], -4.6%; in assay [4], -5.9%; in assay [5] it was -4.3%; in assay [6], -5.4%.

Consider `CCC(=O)OCCOC(=O)CC`, for which the growth inhibition in assay [1] is 26.8%; in assay [2] it was 16.7%; in assay [3], 6.9%; in assay [4], 18.6%; in assay [5], 23.6%; in assay [6] it was 9.25%.

`COc1ccc2c3c(ccc2c1)C1CC(=O)CC1CC3` (configuration not stated): the growth inhibition in assay [1] was 30.6%; in assay [2] it was -11.2%; in assay [3], 54.8%; in assay [4] it was 12.2%; in assay [5] it was 61%; in assay [6], 14.7%.

Consider `NC(N)=Nc1ccc(Sc2ccc(N=C(N)N)cc2)cc1`, for which the growth inhibition in assay [1] was -15.8%; in assay [2] it was -35.5%; in assay [3], -16.6%; in assay [4], -19.6%; in assay [5] it was -4.65%; in assay [6] it was -26.5%.

Regarding `O=C(Nc1ccc2ccccc2c1)OC1CCS(=O)(=O)C1` (configuration not stated), the growth inhibition was -0.75% in assay [1]; -3.9% in assay [2]; 6.1% in assay [3]; 20.4% in assay [4]; -1.8% in assay [5]; -8.25% in assay [6].

`Cc1ccc(S(=O)(=O)Nc2cc3c(cc2NC(=O)C(F)(F)F)-c2ccccc2C3)cc1`: the growth inhibition in assay [1] was 52.8%; in assay [2], -9%; in assay [3], 38.8%; in assay [4] it was -7.4%; in assay [5], -1.25%; in assay [6] it was 46%.

Consider `CC(O)C1OC(n2cnc3c(=O)[nH]cnc32)C(O)C1O` (configuration not stated), for which the growth inhibition in assay [1] was -9.45%; in assay [2], -24.9%; in assay [3] it was -0.65%; in assay [4], -0.85%; in assay [5], -7.05%; in assay [6] it was -22.9%.

In the case of `CC(C)Cc1ncnc2n[nH]nc12`, the growth inhibition in assay [1] is 1.65%; in assay [2], 8.5%; in assay [3], 35.5%; in assay [4] it was 35.4%; in assay [5] it was 20.4%; in assay [6], 17.8%.

With `CC(C)c1nc2c([nH]1)c(=O)n(C)c(=O)n2C`, the growth inhibition in assay [1] is 30.2%; in assay [2], 6.85%; in assay [3], 26.4%; in assay [4], 18%; in assay [5] it was 2.8%; in assay [6] it was 17.9%.

Take `NC1(c2ccccc2)CON=C(c2ccccc2)C1` (configuration not stated): the growth inhibition in assay [1] was 17.2%; in assay [2], 5.85%; in assay [3], -5.8%; in assay [4] it was -15.8%; in assay [5], 1.4%; in assay [6] it was 16.9%.

In the case of `O=C(Nc1ccccc1)C1C2C=CC(C2)C1C(=O)Nc1ccccc1` (configuration not stated), the growth inhibition in assay [1] is 0.2%; in assay [2] it was 27.9%; in assay [3], 5.05%; in assay [4] it was -11.7%; in assay [5], 21.4%; in assay [6] it was -8.25%.
